The record followed here is PubChem BioAssay (Tox21).

Records with an inconclusive call do not appear. The source made the active and inactive calls. Calls come from the whole dose curve; as a rule, active = well fitted cell-killing curve with a large enough effect in the repeat runs; inconclusive = weak or mixed curves, or effect the other way; inactive = flat fitted curve, though single readings scatter.
% is set by controls: 0 for no effect and ±100 for the full control effect; potency is the fitted concentration of half-maximal effect.

This test can be described thus: qHTS RealTime-Glo MT Cell Viability Assay in HEK293 cells - 32 hour (AID 1224868). For activity change, negative = cytotoxic: top concentration of the series differs between compounds. Note: nearly all actives have a fitted effect of over 50% in size. The following applies: RealTime-Glo luminescence; series mostly up to 76.8 µM; activity change, negative = cytotoxic: at the top concentration. From the text:
National Center for Advancing Translational Sciences [NCATS]
NIH Chemical Genomics Center [NCGC]
U.S. Environmental Protection Agency [EPA]
National Institutes of Environmental Health Sciences [NIEHS]
National Toxicology Program [NTP]
U.S. Food and Drug Administration [FDA]
Measure of cell viability is critical in the cell-base assay. Analysis of cell viability is necessary for the characterization of cell responses to cytotoxic drugs and environmental stress. A RealTime-Glo MT Cell Viability Assay to monitor cell viability in real time of continues cell culture during 40 hours of compound treatment was used to screen Tox21 10K library compounds in Hek293 cells. The RealTime-Glo MT Cell Viability Assay is a nonlytic, homogeneous, bioluminescent method to measure cell viability in real time using a simple, plate-based method. The assay involves adding NanoLuc luciferase and a cell-permeant prosubstrate to cells in culture. Viable cells reduce the proprietary prosubstrate to generate a substrate for NanoLuc luciferase. This substrate diffuses from cells into the surrounding culture medium, where it is rapidly used by the NanoLuc Enzyme to produce a luminescent signal. The signal correlates with the number of viable cells, making the assay well suited for cytotoxicity studies.
Tox21 Assay Protocol Summary:
The mixture of Hek293 cell suspension and reagents were dispensed at 600cells/6 ul/well in 1536-well tissue culture treated black solid bottom plates using a Multidrop dispenser. After the assay plates were incubated at a 37 C/5% CO2 incubator for 5 hours, 23 nL of compounds dissolved in DMSO, positive and negative controls was transferred to the assay plate by a pintool work station. The plates were incubated at 37 C for 40 hours. The luminescence intensity were measured at 0h, 8h, 16h, 24h, 32h and 40h time points using ViewLux plate reader during compound treatment.
With `O=P(O)(O)Oc1ccccc1`, the “activity change, negative = cytotoxic” value was 19.9% (inactive).
Same read-out and setting: for `COc1ccc(/C=C/C(=O)c2ccc(OC)cc2OC)cc1` the value was -25.2% [at 35.3 µM] (inactive); for `O=S(=O)(Cl)c1c(Cl)cccc1Cl`, -10.7% (inactive); for `CCCCCCCC/C=C\CCCCCCCC(=O)OCCO`, -0.399% (inactive).
For the compound `CCCCCCC(CO)CCCC` (stereo not given), the “activity change, negative = cytotoxic” value is 0.266% (inactive).
Same read-out and setting: the value for `Nc1ccc(F)cc1` was 1.57% (inactive).
On the same count and under the same terms, for `CCN(CC)CCOC(=O)C(c1ccccc1)c1ccccc1` the value was 9.57% [at 35.3 µM] (inactive); for `Cc1cc([N+](=O)[O-])ccc1N`, -20.3% (inactive).
The same measure, in the same setting: for `CSSc1ccoc1C` the value was 3.85% (inactive); for `CC(=O)OCC(=O)[C@@]1(OC(C)=O)[C@@H](C)C[C@H]2[C@@H]3C[C@H](F)C4=CC(=O)C=C[C@]4(C)[C@@]3(F)[C@@H](O)C[C@@]21C`, -23.5% [at 35.3 µM] (inactive); for `CCCCCCCCCCCCCCN(C)C`, -30.2% [at 15.8 µM] (inactive).
Consider `CC(C)(C)S`, for which the “activity change, negative = cytotoxic” value is -4.37% (inactive).
On the same count and under the same terms, for `BrC(Br)C(Br)Br` the value was -11.1% (inactive).
The same measure, in the same setting: for `CC(C)c1ccc(C(=O)N=C(N)N)cc1S(C)(=O)=O` the value was 8.39% [at 35.3 µM] (inactive); for `CC/C=C\C/C=C\C/C=C\CCCCCCCC(=O)OCC`, -10.9% (inactive); for `Nc1ccn([C@H]2CS[C@@H](CO)O2)c(=O)n1`, -4.1% (inactive).
Same read-out and setting: for `CC[C@H]1OC(=O)[C@H](C)[C@@H](O[C@H]2C[C@@](C)(OC)[C@@H](O)[C@H](C)O2)[C@H](C)[C@@H](O[C@@H]2O[C@H](C)C[C@H](N(C)C)[C@H]2O)[C@](C)(O)C[C@@H](C)/C(=N\OCOCCOC)[C@H](C)[C@@H](O)[C@]1(C)O` the value was -14.9% [at 35.3 µM] (inactive); for `c1ccc(CCCc2ccncc2)cc1`, -25.7% (inactive); for `CCC(CO)(CO)[N+](=O)[O-]`, 0.347% (inactive).
Regarding `CCCCCCCC(=O)OCCCCCC`, the Potency is 3.47 µM (active).
`Cc1cccc(C)c1NC(=O)c1cc(S(N)(=O)=O)c(Cl)cc1O`: the “activity change, negative = cytotoxic” value is 3.86% [at 35.3 µM] (inactive).
Consider `CC(C)(C)C1(CCc2ccc(Cl)cc2)CO1` (stereo not given), for which the “activity change, negative = cytotoxic” value was -12.5% (inactive).
For the compound `CN1C(CSCC(F)(F)F)Nc2cc(Cl)c(S(N)(=O)=O)cc2S1(=O)=O` (stereo not given), the Potency is 19 µM (active).
Consider `O=C1OC[C@H](Cc2cccc(O)c2)[C@H]1Cc1cccc(O)c1`, for which the “activity change, negative = cytotoxic” value is -17.3% [at 35.3 µM] (inactive).
As to `CCO[Si](C)(CCCOCC1CO1)OCC` (stereo not given), the “activity change, negative = cytotoxic” value was 18.3% (inactive).
The same measure, in the same setting: for `COc1cc(NS(=O)(=O)c2ccc(N)cc2)nc(C)n1` the value was 6.86% [at 35.3 µM] (inactive); for `CCCCCCCCCCCC(=O)OCC(O)CO` (stereo not given), 3.46% (inactive); for `Cc1cn([C@H]2C[C@H](F)[C@@H](CO)O2)c(=O)[nH]c1=O`, 14.9% [at 35.3 µM] (inactive).
Same read-out and setting: the value for `CNc1c2c(nn1C)CCCC2` was -2.86% [at 35.3 µM] (inactive); that for `CC1CCC(C(C)CS)CC1S` (stereo not given) was 5.4% (inactive); that for `C=C(C)C(=O)OCCC(F)(F)C(F)(F)C(F)(F)C(F)(F)C(F)(F)C(F)(F)F` was 0.264% (inactive).
On the same count and under the same terms, for `CCOC(=O)c1ccc(NC(=O)CN2CCCCC2)cc1` the value was -15.3% [at 35.3 µM] (inactive); for `COc1ccc(N)c([N+](=O)[O-])c1`, -4.87% (inactive).
As to `CCCCOCCOC(=O)c1cccnc1`, the “activity change, negative = cytotoxic” value is -0.142% [at 35.3 µM] (inactive).
Same read-out and setting: the value for `CC1=C2[C@@H]([C@H](C)CC[C@H]2/C=C(\C)C(=O)O)[C@H](O)C1` was -3.06% (inactive); that for `CC(C)N(C)C` was 1.62% (inactive); that for `N[C@@H](Cc1cc(I)c(O)c(I)c1)C(=O)O` was 5.4% [at 35.3 µM] (inactive).
The same measure, in the same setting: for `CCOc1ncc(F)c(=O)[nH]1` the value was 1.37% [at 35.3 µM] (inactive); for `COC(=O)CC(C(C)=O)C(=O)OC` (stereo not given), 9.3% (inactive).
Still for that read-out and setting: for `CC(=O)NNC(C)=O` the value was 0.223% (inactive).
